# Mito fusion yeast = qHTS Assay for Small Molecule Inhibitors of Mitochondrial Division or Activators of Mitochondrial Fusion | 0.23% of 320,000 active | Potency, µM (highest dose often 46.1 µM), for inactives: top-dose growth rescue (activation), usual class: activators | S. cerevisiae fusion-defective mutant growth rescue, CellTiterGlo 48 h; note: % of control where 0% means no effect; nearly all actives have a fitted effect of over 45% in size
#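 Compounds are tested for their ability to restore growth of mitochondrial fusion-defective yeast strains at non-permissive 37C in YPEG medium over 48 hours. Viability is quantified by luciferase luminescence.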
# GLP1R cytotox = qHTS of GLP-1 Receptor Inverse Agonists: Cytotox Screen; Potency, µM (highest dose often 38.3 µM), inactives show top-dose activity change, negative = inhibition, hits mostly inhibitors; AID 624418, 2012; 0.13% of 410,000 active; HEK293 cAMP-luciferase reporter cells, luminescence, 24 h;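 note: loss of luciferase light is scored as toxicity; % is set by controls: 0 for no effect and ±100 for the full control effect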
#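 Here, cytotoxicity is scored as loss of luminescence. The MLSMR collection was tested on cells seeded in medium containing 10% Nu serum, with a 24 hr compound exposure preceded by 12 hours of culture.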
# GLP-1R agonist = qHTS of GLP-1 Receptor Agonists. Glucagon-like peptide 1 receptor (Homo sapiens), P43220. HEK293 GLP-1R CRE-luciferase, luminescence, 4-6 h; cells express a hypersensitive GLP-1R form. Potency, µM (top dose mostly 45.6 µM), without a hit: at the top dose activation, most hits filed as activators. 0.007% of 380,000 active. AID 624172, 2012; note: % of control where 0% means no effect
# Target sequence (P43220 whole entry, looked up): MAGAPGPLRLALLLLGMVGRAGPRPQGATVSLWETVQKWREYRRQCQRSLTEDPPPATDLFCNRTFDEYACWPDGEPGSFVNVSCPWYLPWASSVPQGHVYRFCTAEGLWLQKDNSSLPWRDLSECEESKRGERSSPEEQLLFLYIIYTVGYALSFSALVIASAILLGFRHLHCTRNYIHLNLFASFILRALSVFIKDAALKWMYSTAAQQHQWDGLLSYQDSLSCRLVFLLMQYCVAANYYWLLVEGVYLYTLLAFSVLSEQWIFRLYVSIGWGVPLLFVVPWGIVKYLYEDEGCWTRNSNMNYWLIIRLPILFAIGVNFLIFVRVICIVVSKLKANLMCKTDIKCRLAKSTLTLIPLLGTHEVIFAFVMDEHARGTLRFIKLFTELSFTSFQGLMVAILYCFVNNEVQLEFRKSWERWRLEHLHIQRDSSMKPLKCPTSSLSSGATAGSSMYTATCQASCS
# BRCA1 expr up = qHTS Assay to Identify Small Molecule Activators of BRCA1 Expression; MCF7-BRCA1-FFLuc reporter, luminescence, 48 h; response scale: scaled: vehicle 0%, 10 µM genistein 100%; Potency, µM (highest dose often 46.1 µM), for inactives: at the highest dose activation, hits mostly activators; 1.1% of 380,000 active; AID 624202, 2012; note: nearly all actives have a fitted effect of over 80% in size
#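 48 h compound treatment of MCF7-BRCA1-FFLuc cells (phenol-red free MEM, 37 °C), then 15 min with luciferase substrate and luminescence imaging.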
# GLP1R inv ag = qHTS of GLP-1 Receptor Inverse Agonists (Inhibition Mode); HEK293 GLP-1R CRE-luciferase, luminescence, 24 h; GLP-1R form is constitutively active; 1.6% of 410,000 active; Potency, µM (top dose mostly 38.3 µM), for inactives: at the highest dose activity change, negative = inhibition, hits mostly inhibitors; note: % is set by controls: 0 for no effect and ±100 for the full control effect; nearly all actives have a fitted effect of over 55% in size
#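 qHTS in 1536-well format: reporter HEK293 cells expressing constitutive GLP-1R activity in DMEM + 10% Nu serum, 24 hr with compounds at 37 deg C, luminescence read after 12 min with detection reagent.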
# Numbers without * were called inactive; ? = inconclusive; . = no result shown; [ ] = remark or other dose. In the library only some 2.8% were active in any assay of this set; here they are far more common. Calls come from the whole dose curve; as a rule, active = well fitted curve in the direction sought with a large enough effect; inconclusive = small, poorly fitted or top-dose-only effect, or another doubt; inactive = no such curve, though single readings can be large; an effect the other way counts as inactive or inconclusive. Potency is the fitted concentration of half-maximal effect.
SMILES,Mito fusion yeast,GLP1R cytotox,GLP-1R agonist,BRCA1 expr up,GLP1R inv ag
COc1ccc2c(c1)CCc1c(C(=O)N3CC4(C)CC3CC(C)(C)C4)noc1-2 (centres undefined),13.3%,-10.8%,2.0%,-38.7%,12.6µM*
CCCN1CCC(=O)N(CCSc2ccccc2)CC1,1.0%,0.8%,2.4%,?,2.8%
CN1C(=O)C2(SCC(=O)N2c2ccc(Cl)cc2)c2ccccc21 (centres undefined),.,-5.4%,.,.,-5.8%
O=C(Nc1ccn(Cc2ccc(Cl)cc2)n1)c1ccccc1,7.7%,-9.0%[7.66 µM],0.7%,7.94µM*,3.1%[7.66 µM]
Cc1ccccc1S(=O)Cc1ccc(C(=O)N2CCN(c3cccc(C)c3C)CC2)o1 (centres undefined),.,-32.5%,.,.,1.12µM*
O=C(NCc1ccccn1)c1cccn1-c1ncc(C(F)(F)F)cc1Cl,15.6%,5.7%,1.9%,0.0%,-21.9%
Cc1ccc(C)c(S(=O)(=O)NCCc2csc(-c3ccc(Cl)cc3)n2)c1,.,-1.3%,.,.,?
N#C/C(=N\Nc1ccc([N+](=O)[O-])cc1)C(=N)N1CCOCC1,-1.4%,?,-1.5%,?,39.7%
O=C1NCN(CCO)CN1,9.0%,-16.4%,-8.0%,7.1%,3.1%
CC(C)COc1cccc(C(=O)Nc2ccc(S(=O)(=O)N3CCOCC3)cc2)c1,2.3%,-27.9%,10.4%,-52.8%,?
CCCN(CCC)S(=O)(=O)c1ccc(C(=O)Nc2cc3oc4ccccc4c3cc2OC)cc1,-1.1%,30.6%,-8.4%,-8.4%,-19.6%
O=[N+]([O-])c1cc(C(F)(F)F)cc([N+](=O)[O-])c1NCCNC(=S)Nc1ccc(Cl)c(Cl)c1,16.2%,?,-0.8%,-49.0%,8.91µM*
CCOc1ccc(NC(=O)CN(c2ccc(OC)cc2)S(C)(=O)=O)cc1,1.5%,-6.2%,-7.5%,11.2µM*,1.3%
COc1cc(/C=N/O)ccc1OCc1ccc(C(=O)O)cc1,0.1%,-31.2%,-13.3%,-91.0%,?
CN(C)CCn1c2c(c(SCC(=O)Nc3cccc(C(F)(F)F)c3)nc1=O)CCCC2,0.3%,-6.7%,7.4%,-15.6%,10µM*
CCOC(=O)c1cnc(-n2nc(C)cc2C)nc1NC1CCCCC1,-2.8%,1µM*,0.2%,-64.2%,1.26µM*
CC(=O)COc1ccc(-c2csnn2)cc1,-1.6%,-6.9%,6.0%,81.5%,9.5%
CC1CCC/C(=N\Nc2ccc(Cl)c(C(=O)O)c2)C1 (centres undefined),1.4%,18.1%,0.3%,5.01µM*,42.1%
COC(=O)[C@H](CC(C)C)NC(=O)Cn1cnc(C(=O)Nc2ccc(C)c(C)c2)n1,.,-3.5%,14.3%,11.2µM*,3.2%
O=C1CC(=O)CC(c2ccccc2)C1,-3.7%,6.0%,-1.5%,-1.7%,-2.6%
O=C(Nc1ccccc1)c1ccn[nH]1,7.5%,9.7%,-10.8%,7.08µM*,33.2%
COc1ccc(CN(C)CC2CCCN(CCc3ccc(F)cc3)C2)cc1OC (centres undefined),-5.2%,-19.9%,4.1%,-34.5%,11.2µM*
COc1ccc(CC(=O)Nc2ccc3nc(Nc4cccc(Cl)c4)cc(C)c3c2)cc1,.,-18.1%,-11.1%,-67.2%,7.94µM*
Cn1cccc1C(=O)C(=O)Nc1cc(Cl)cc(Cl)c1,1.7%,-8.6%,-16.0%,57.4%,5.5%
Cc1cccc(C)c1NC(=O)CN(C)C(=O)c1ccccc1Cc1ccccc1,13.8%,-4.0%,5.1%,-16.0%,?
SMILES,Mito fusion yeast,GLP1R cytotox,GLP-1R agonist,BRCA1 expr up,GLP1R inv ag
Cc1cc(N)n(Cc2ccc(Cl)cc2)n1,1.1%,-2.7%,1.4%,-11.3%,6.7%
O=C(Nc1ccc(Nc2ccccc2)cc1)c1ccccc1,.,-14.2%,-0.7%,3.55µM*,?
Cc1nc2scc(C)n2c(=O)c1S(=O)(=O)Nc1cccc(C(F)(F)F)c1,.,2.1%,.,.,11.2µM*
CCN(CC(=O)Nc1ccc(NC(C)=O)cc1)C(=O)C(c1ccccc1)c1ccccc1,-0.2%,5.3%,-3.5%,-95.6%,-21.1%
S=C(NCc1ccco1)Nc1cccc(Cl)c1,9.5%,-12.2%,-0.3%,-55.7%,8.91µM*
CCn1c(SCC(=O)N(C)CCC#N)nc2cc(S(=O)(=O)N3CCOCC3)ccc21,-11.6%,8.2%,-3.5%,-22.0%,5.5%
COc1cc(NC(=O)c2c(F)cccc2F)nc(OC)n1,2.7%,3.7%,26.5%,50.3%,0.0%
CCCCN(C)CCNC(=O)c1cc2c(-c3ccccc3F)nn(C)c2s1,-11.4%,-22.2%,-0.2%,-42.9%,10µM*
C/C(=N\NC(=O)c1nn(C)cc1Br)c1ccc(NC(=O)c2ccncc2)cc1,-2.6%,-0.7%,5.9%,-1.6%,3.9%
O=C(Cn1cnc2c(oc3ccccc32)c1=O)c1ccccc1,-4.3%,4.9%,-3.0%,7.08µM*,1.6%
CCc1ccccc1NC(=S)NCCSc1ccc(Cl)cc1,5.7%,?,10.8%,-54.5%,7.08µM*
Cc1ccc2sc(-c3ccc(N)cc3)nc2c1,.,-1.7%,.,.,?
COc1ccccc1N1CCN(C(=O)CSc2nc3ccccc3nc2N2CCCCC2)CC1,-2.8%,1.4%,6.3%,-50.6%,5.01µM*
COc1ccc(NC(=O)C2CSC3c4ccccc4C(=O)N23)cc1 (centres undefined),-10.3%,5.5%,11.5%,-16.4%,-3.4%
Cc1cc(C)c(NC(=O)C(C)N2CCCCCC2)c(C)c1 (centres undefined),-2.5%,1.8%,-3.4%,-3.2%,-9.7%
CC(C)Cc1cc(C(=O)N2CCCC(C(=O)c3cc(F)ccc3F)C2)no1 (centres undefined),11.2µM*,-7.3%,13.2%,-6.1%,?
NC(=O)C1c2ccccc2CSc2ccccc21 (centres undefined),2.7%,5.5%,0.0%,-26.9%,0.1%
O=C1C=CC(=C(c2ccc(O)cc2)c2ccc(O)cc2)C=C1,0.5%,8.91µM*,-6.4%,-87.6%,5.62µM*
COc1cc(OC)cc(C(=O)Nc2ccc3nc4n(c(=O)c3c2)CCCCC4)c1,-5.1%,-2.0%,19.5%,4.47µM*,66.9%
Cc1cc(O)c(/C=N/Nc2cccc(Cl)c2)c(=O)o1,-12.8%,3.6%,0.9%,-33.1%,2.82µM*
Cc1csc(NC(=O)CSc2ncnc3c2cnn3-c2ccccc2Cl)n1,4.4%,-18.5%,-16.0%,-45.2%,?
COc1ccc(NC(=O)CNC(=O)Cn2cnc3sc(C)c(C)c3c2=O)cc1OC,1.8%,-15.6%,1.7%,0.0%,50.7%

# Assay outcomes deposited in PubChem BioAssay by National Center for Advancing Translational Sciences (NCATS).
